CD11b adhes enh = CD11b/CD18-fibrinogen binding enhancement. P05107+P11215. K562 CD11b/CD18 adhesion to fibrinogen, ATPlite luminescence. activation, % at 10 µM. 93,000 tested, 0.07% active;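 active means 10 µM primary screen giving 50% or more activity, confirmed by 40% or more on retest at that dose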
Target sequence (P05107 whole entry, looked up, other chains not shown): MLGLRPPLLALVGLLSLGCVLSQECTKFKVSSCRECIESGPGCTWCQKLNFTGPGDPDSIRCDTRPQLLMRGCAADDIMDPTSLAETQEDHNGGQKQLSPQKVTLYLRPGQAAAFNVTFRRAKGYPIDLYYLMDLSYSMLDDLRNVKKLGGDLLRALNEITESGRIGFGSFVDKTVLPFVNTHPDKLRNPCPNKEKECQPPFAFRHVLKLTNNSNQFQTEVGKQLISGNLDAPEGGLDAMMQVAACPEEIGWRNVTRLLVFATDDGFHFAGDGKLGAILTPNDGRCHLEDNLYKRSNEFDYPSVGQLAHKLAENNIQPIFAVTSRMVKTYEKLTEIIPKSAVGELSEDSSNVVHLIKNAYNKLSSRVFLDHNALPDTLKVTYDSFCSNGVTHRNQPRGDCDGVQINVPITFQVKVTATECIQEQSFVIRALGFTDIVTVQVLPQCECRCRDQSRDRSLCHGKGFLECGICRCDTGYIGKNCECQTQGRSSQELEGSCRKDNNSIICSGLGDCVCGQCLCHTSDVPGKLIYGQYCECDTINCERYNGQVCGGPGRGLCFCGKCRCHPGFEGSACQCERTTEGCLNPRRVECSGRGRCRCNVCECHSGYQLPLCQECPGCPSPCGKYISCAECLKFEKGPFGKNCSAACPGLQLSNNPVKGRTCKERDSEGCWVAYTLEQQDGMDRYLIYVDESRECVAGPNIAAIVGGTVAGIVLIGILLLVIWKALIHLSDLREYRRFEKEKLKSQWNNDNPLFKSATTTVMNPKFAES
CYP2C9 act = CYP2C9 (human) activation | P11712 | recombinant CYP2C9, luciferin-H conversion, luminescence; hits give high values; factor 1 = untreated enzyme, 0 = blocked | activation factor at 5 µM | 96,000 tested, 1.4% active | AID 1024;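 active means activation factor of 2 or more for CYP2C9 at a 5 µM dose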;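 further: 0 = sulfaphenazole-blocked wells and 1 = vehicle-only wells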
CYP2C9 inh = blocks human cytochrome P450 2C9. CYP2C9 Supersomes, luciferin-H conversion, luminescence. inhibition, % at 5 µM. 96,000 tested, 20% active;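 active means blocking of liver enzyme CYP2C9 beyond about 50% at 5 µM, limit read from the data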
CYP2C19 inhib = inhibitors of human CYP2C19; AID 778; CYP2C19 Supersomes, luciferin-H EGE luminescence, 30 min; inhibition, % at 5 µM; P33261; 96,000 tested, 21% active;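 active means CYP2C19 inhibition above a set limit at 5 µM in the primary screen, cut at about 50% in these data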;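 further: plate controls were negative control wells for no effect and 2.5 mM tranylcypromine positive control for full effect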
Mac1 fbg inh = CD11b/CD18-fibrinogen binding inhibition; P05107+P11215; K562 CD11b/CD18 adhesion to fibrinogen, ATPlite luminescence; Mn2+ added to activate the integrin; inhibition, % at 10 µM; 93,000 tested, 0.54% active; AID 1497;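 active means primary inhibition of 50% or more at 10 µM, then 40% or more on retest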
CYP2C19 activ = activators of human cytochrome P450 2C19. P33261. recombinant CYP2C19, luciferin-H EGE luminescence; hits give high values; 0 = fully inhibited enzyme, 1 = untreated enzyme. activation factor at 5 µM. 96,000 tested, under 10 active;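 active means activation factor of at least 2 at 5 µM in the primary screen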;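 further: 0 = wells with 2.5 mM tranylcypromine and 1 = vehicle-only wells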
Starred values were filed as active, the others as inactive. The list is not random: actives were taken first. Their share in the collection is about 28%.

`CCN(CC)c1ccc(NC(=O)CN2CCN(c3ccccc3F)CC2)cc1` gave CYP2C9 act 0.5, CYP2C9 inh 46, CYP2C19 inhib 55* and CYP2C19 activ 0.4.
For Cc1nc(Oc2cccc(Cl)c2)c2oc3ccccc3c2n1 the results were CD11b adhes enh -4, CYP2C9 act 1, CYP2C9 inh 3, CYP2C19 inhib -4, Mac1 fbg inh 16 and CYP2C19 activ 1.
`CCCCCCn1c(C)nc2c(c1=O)c1nc3ccccc3nc1n2/N=C/c1ccco1` gave CD11b adhes enh -3, CYP2C9 act 0.3, CYP2C9 inh 74*, CYP2C19 inhib 2, Mac1 fbg inh 1 and CYP2C19 activ 1.
CCC1=NC(c2ccccc2OC)N(O)C1(C)C (stereo not given) was read as CD11b adhes enh -5, CYP2C9 act 1.1, CYP2C9 inh -6, CYP2C19 inhib -1, Mac1 fbg inh -5 and CYP2C19 activ 1.
For Nc1nc(SCC(=O)Nc2ccc(Br)cc2F)n[nH]1 the results were CD11b adhes enh 1, CYP2C9 act 0.5, CYP2C9 inh 49, CYP2C19 inhib 93*, Mac1 fbg inh -15 and CYP2C19 activ 0.1.
For O=[N+]([O-])c1ccc(/C=N/Nc2nc(N3CCCCC3)nc(N3CCCCC3)n2)o1 the results were CD11b adhes enh -4, CYP2C9 act 1, CYP2C9 inh -4, CYP2C19 inhib 6, Mac1 fbg inh -1 and CYP2C19 activ 0.9.
CCN(CC)c1nc(C)nc2c1cnn2CCc1ccccc1 was read as CD11b adhes enh -6, CYP2C9 act 0.9, CYP2C9 inh 14, CYP2C19 inhib 97*, Mac1 fbg inh 7 and CYP2C19 activ 0.
Screening COC(=O)c1sc(N)c(C(=O)OC)c1CSc1nnc(-c2ccccc2Cl)n1C returned CD11b adhes enh 0, CYP2C9 act 0, CYP2C9 inh 97*, CYP2C19 inhib 100*, Mac1 fbg inh 4 and CYP2C19 activ 0.
`C[C@H](N)c1nnc(SCc2ccc(Cl)cc2Cl)o1` gave CD11b adhes enh 2, CYP2C9 act 0.2, CYP2C9 inh 82*, CYP2C19 inhib 100*, Mac1 fbg inh 12 and CYP2C19 activ 0.
Cc1nnc(SCCC(=O)Nc2ccc(F)cc2)s1 was read as CD11b adhes enh -2, CYP2C9 act 1, CYP2C9 inh -1, CYP2C19 inhib 17, Mac1 fbg inh 10 and CYP2C19 activ 0.8.
Screening Cc1ccc(NC(=S)N2CCOCC2)c(C)c1 returned CD11b adhes enh 0, CYP2C9 act 1, CYP2C9 inh 3, CYP2C19 inhib 8, Mac1 fbg inh -45 and CYP2C19 activ 0.9.
CCCCC(=O)N1CCCC(c2nc3c(nnn3Cc3cc(C)ccc3C)c(=O)[nH]2)C1 (stereo not given) was read as CD11b adhes enh -2, CYP2C9 act 0.1, CYP2C9 inh 87*, CYP2C19 inhib 67*, Mac1 fbg inh 8 and CYP2C19 activ 0.3.
CC1(C)CC2CC(C)(CN2C(=O)COC(=O)c2ccc(Cl)c(N)c2)C1 (stereo not given) was read as CD11b adhes enh -3, CYP2C9 act 1, CYP2C9 inh 4, CYP2C19 inhib 47, Mac1 fbg inh -5 and CYP2C19 activ 0.5.
`COc1ccc(C2C3=C(CCCC3=O)Nc3nc(C(F)(F)F)nn32)c(OC)c1OC` (stereo not given) gave CD11b adhes enh -4, CYP2C9 act 0.6, CYP2C9 inh 36, CYP2C19 inhib 33, Mac1 fbg inh 3 and CYP2C19 activ 0.7.
For CCOc1ccc(-c2nc(CSCC(=O)N3CCN(C(=O)c4ccco4)CC3)c(C)o2)cc1 the results were CD11b adhes enh -1, CYP2C9 act 0.2, CYP2C9 inh 80*, CYP2C19 inhib 45, Mac1 fbg inh -8 and CYP2C19 activ 0.5.
Screening COc1ccc(/C=C2/N=C(c3cccs3)OC2=O)cc1OC(C)C returned CD11b adhes enh -4, CYP2C9 act 0.3, CYP2C9 inh 72*, CYP2C19 inhib 24, Mac1 fbg inh -12 and CYP2C19 activ 0.8.
Screening CCc1ccc(N2CSC3=C(C#N)C(c4cccs4)CC(=O)N3C2)cc1 (stereo not given) returned CD11b adhes enh 2, CYP2C9 act 0.7, CYP2C9 inh 30, CYP2C19 inhib 7, Mac1 fbg inh -14 and CYP2C19 activ 0.9.
`Cc1cc2c(cc1C)CSC(c1c(O)ccc3ccccc13)SC2` gave CD11b adhes enh 19, CYP2C9 act 0, CYP2C9 inh 99*, CYP2C19 inhib 81*, Mac1 fbg inh 16 and CYP2C19 activ 0.2.
Cc1csc(NC(=O)CSc2nnc(-c3ccc(S(=O)(=O)N4CCCC4)cc3)o2)n1 was read as CD11b adhes enh -2, CYP2C9 act 0.4, CYP2C9 inh 61*, CYP2C19 inhib 31, Mac1 fbg inh -2 and CYP2C19 activ 0.7.
For CC(C)c1ccc(Oc2cccc(C(=O)/C(C#N)=C/N(C)C)c2)cc1 the results were CD11b adhes enh 0, CYP2C9 act 0.1, CYP2C9 inh 85*, CYP2C19 inhib 98*, Mac1 fbg inh 40 and CYP2C19 activ 0.
`O=C(C(Cc1ccccc1)n1cccc1)N1CCCCC1` (stereo not given) gave CD11b adhes enh 10, CYP2C9 act 1.1, CYP2C9 inh -6, CYP2C19 inhib 45, Mac1 fbg inh -1 and CYP2C19 activ 0.6.
For O=C(NCc1ccco1)C(c1cccs1)N(C(=O)C1COc2ccccc2O1)c1cccc(O)c1 (stereo not given) the results were CD11b adhes enh 0, CYP2C9 act 0.1, CYP2C9 inh 94*, CYP2C19 inhib 97*, Mac1 fbg inh -13 and CYP2C19 activ 0.
`CCC(=O)Nc1nnc(CSCc2ccccc2)s1` gave CD11b adhes enh 0, CYP2C9 act 1, CYP2C9 inh -3, CYP2C19 inhib 27, Mac1 fbg inh -2 and CYP2C19 activ 0.7.
For CC(=O)c1cccc(NC(=S)NCCCCc2ccccc2)c1 the results were CD11b adhes enh -4 and Mac1 fbg inh 50.
For Cc1cc2oc(=O)cc(CN3CCCCC3C)c2c(C)c1Cl (stereo not given) the results were CD11b adhes enh -5, CYP2C9 act 0.9, CYP2C9 inh 11, CYP2C19 inhib 56*, Mac1 fbg inh 13 and CYP2C19 activ 0.4.
For COc1ccc(/C=N/NC(=O)c2nonc2C)cc1 the results were CD11b adhes enh 0, CYP2C9 act 0.7, CYP2C9 inh 27, CYP2C19 inhib 80*, Mac1 fbg inh -26 and CYP2C19 activ 0.2.
Screening COc1ccccc1NC(=O)c1sc2ncn(Cc3cccc4ccccc34)c(=O)c2c1C returned CD11b adhes enh 95.
For CCOC(=O)N1CCC(=NNC(=O)COc2ccc(C#N)cc2)CC1 the results were CD11b adhes enh -4 and Mac1 fbg inh -14.
`CCNc1nc(NCC)n2c(SCc3nc4ccccc4c(=O)[nH]3)nnc2n1` gave CD11b adhes enh 2, CYP2C9 act 0.9, CYP2C9 inh 5, CYP2C19 inhib 24, Mac1 fbg inh -1 and CYP2C19 activ 0.8.

High-throughput results as filed in PubChem.
